Out of some 16,000 compounds screened, about 5,800 (36%) were called active. Inconclusive results (about 23%) are left out. This is one part of the list. Unmarked numbers belong to inactive results. Calls come from the whole dose curve; as a rule, active = well fitted curve in the direction sought with a large enough effect; inconclusive = small, poorly fitted or top-dose-only effect, or effect the other way; inactive = no such curve, though single readings can be large or run the other way.
These compounds were tested against Cytochrome P450 2C19 (Homo sapiens) (UniProt P33261) (assay: Cytochrome panel assay with activity outcomes). Settings: recombinant CYP, pro-luciferin dealkylation, luminescence, p450-cyp2c19; series mostly up to 57.1 µM.
% is set by controls: 0 for no effect and ±100 for the full control effect.

Sequence of Cytochrome P450 2C19 (Homo sapiens) (P33261 whole entry, looked up): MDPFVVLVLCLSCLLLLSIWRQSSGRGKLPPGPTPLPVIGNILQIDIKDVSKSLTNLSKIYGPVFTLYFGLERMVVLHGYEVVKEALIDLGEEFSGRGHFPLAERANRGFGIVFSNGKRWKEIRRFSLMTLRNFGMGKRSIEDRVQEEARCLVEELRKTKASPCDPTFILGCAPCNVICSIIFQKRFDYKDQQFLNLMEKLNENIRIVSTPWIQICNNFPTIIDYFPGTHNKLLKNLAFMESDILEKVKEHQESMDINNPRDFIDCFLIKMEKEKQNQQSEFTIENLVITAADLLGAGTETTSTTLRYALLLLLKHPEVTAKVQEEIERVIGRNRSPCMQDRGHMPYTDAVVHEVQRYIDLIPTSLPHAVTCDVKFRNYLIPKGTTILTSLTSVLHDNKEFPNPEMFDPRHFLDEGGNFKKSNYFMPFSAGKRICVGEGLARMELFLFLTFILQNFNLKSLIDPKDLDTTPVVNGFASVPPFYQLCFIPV

Row | SMILES | AC50 | activity, negative = inhibition
1 | COc1ccccc1-c1ccc2ncnc(NCCNC(C)=O)c2c1 | inactive | –
2 | N[C@@H]1CONC1=O | inactive | –
3 | CC(C)C(=O)NCCc1nc2ccccc2n1CCCOc1ccc(Cl)cc1 | 2 µM (active) | –
4 | CCCCCN(CCCCC)C(=O)[C@H](CCC(=O)O)NC(=O)c1ccc(Cl)c(Cl)c1 | inactive | –
5 | Nc1ccccc1Oc1ncc(C(F)(F)F)cc1Cl | 7.94 µM (active) | –
6 | O=C1c2cccc3cccc(c23)C(=O)N1CC1CCN(CC(O)COc2ccc3ccccc3c2)CC1 (stereo not drawn) | 7.08 µM (active) | –
7 | Oc1ccc(C2Nc3cccc4cccc(c34)N2)c(O)c1 | 5.62 µM (active) | –
8 | CCN[C@@H]1C[C@H](C)S(=O)(=O)c2sc(S(N)(=O)=O)cc21 | inactive | –
9 | CCOC(=O)c1sc(NC(=O)CSc2nc(C)cc(C)c2C#N)c(C#N)c1C | 5.62 µM (active) | –
10 | Cc1nn(Cc2ccccc2Cl)c(C)c1NC(=O)CCCn1nc(C)c([N+](=O)[O-])c1C | inactive | –
11 | O=C(CSCc1c(Cl)cccc1Cl)NCc1cccnc1 | 3.55 µM (active) | –
12 | Cc1[nH]nc(-c2ccc(OCc3cnn(-c4ccccc4)c3)cc2O)c1Oc1ccccc1F | 1.78 µM (active) | –
13 | Cn1cc(-c2nc3cnc(N4CCNCC4)nc3n(C)c2=O)c2ccccc21 | 10 µM (active) | –
14 | Cc1ccc(CSC(N)=Nc2ccccc2)cc1C | 2 µM (active) | –
15 | COCC(=O)N1CCC2(CC1)CN(C(=O)Nc1cccc(F)c1)C2 | inactive | –
16 | C=CCNc1cnn(-c2ccc(C)cc2)c(=O)c1Cl | 11.2 µM (active) | –
17 | CO[C@@H]1COC(=O)C/C=C\[C@@H](C)COC(=O)[C@H](COCc2ccccc2)NC(=O)C/C=C\[C@H]1C | – | -16.4% [at 11.4 µM]
18 | Cc1ccc(C(=O)N/C(=C\c2ccc([N+](=O)[O-])cc2)C(=O)NCCc2ccccc2)cc1 | 2 µM (active) | –
19 | CN(C)c1ccc(-c2cncnc2Nc2ccc(F)cc2)cc1 | 0.794 µM (active) | –
20 | CCNc1ncc2nc(-c3cccs3)c(=O)n(CCc3ccccc3)c2n1 | inactive | –
21 | Nc1ccc(S(=O)(=O)Nc2nccs2)cc1 | – | 7.08% [at 25.6 µM]
22 | OC1CC2CC[C@H](C1)N2CCCN1c2ccccc2Sc2ccc(Cl)cc21 (stereo partly drawn) | – | -19.5% [at 11.4 µM]
23 | CCOc1ccc(C(=O)O)cc1OC | inactive | –
24 | OCCn1cnc2c(SCc3ccccc3)ncnc21 | – | 12.6% [at 11.4 µM]

Row | SMILES | AC50 | activity, negative = inhibition
25 | COc1cccc(N(C(=O)Cn2nnc(-c3ccc(C)cc3)n2)C(C(=O)NC(C)(C)C)c2c[nH]c3ccccc23)c1 (stereo not drawn) | 10 µM (active) | –
26 | COc1cccc(NC(=O)Cc2c(C(=O)O)[nH]c3ccccc23)c1 | inactive | –
27 | O=C(Nc1cccc(F)c1)N1CCCC2(CCN(C(=O)c3cc(C(F)(F)F)cc(C(F)(F)F)c3)CC2)C1 | inactive | –
28 | N#Cc1c(-n2ccnc2)cccc1-n1ccnc1 | 2.24 µM (active) | –
29 | CC(C)c1cc(CN(C)C)c(O)c(C(C)(C)C)c1 | – | -2.3% [at 11.4 µM]
30 | O=C(O)CCC(=O)c1ccc2ccc3cccc4ccc1c2c34 | – | 25.1% [at 11.4 µM]
31 | COc1cccc([C@H](O)Cn2cc(-c3cccc(CON=C(C)C)c3)nn2)c1 | – | -19.8% [at 11.4 µM]
32 | Nc1ccc(S(=O)(=O)Nc2ccccn2)cc1 | inactive | –
33 | CN(C)C(=O)c1ccc(-c2ccc3ncnc(N4CCNCC4)c3c2)cc1 | inactive | –
34 | Cc1n[nH]c(=O)[nH]c1=O | – | 13.1% [at 25.6 µM]
35 | Clc1ccccc1-c1ccc2ncnc(NCCN3CCOCC3)c2c1 | inactive | –
36 | Cc1cc(OCCn2cc(/C(N)=N/O)c3ccccc32)ccc1Cl | 0.708 µM (active) | –
37 | CCc1n[nH]c(=S)n1/N=C/c1ccc2c(c1)OCO2 | inactive | –
38 | Cc1c(C(=O)O)oc2ccc(S(=O)(=O)NCc3ccc4c(c3)OCO4)cc12 | inactive | –
39 | COc1ccc(CC(=S)N2CCOCC2)cc1OC | 10 µM (active) | –
40 | Cc1ccc(OCC(=O)N/N=C\c2c(C)n(C)c3ccccc23)c([N+](=O)[O-])c1 | 8.91 µM (active) | –
41 | CSc1nc(Sc2cccc(Cl)c2)c2ccccc2n1 | 6.31 µM (active) | –
42 | CCOc1cc(/C=C2/C(=N)N3C=CSC3=NC2=O)ccc1OCCCOc1ccccc1C | 1 µM (active) | –
43 | COc1ccc(CNC(=O)Cc2csc(Nc3nc(=S)[nH]c4ccccc34)n2)cc1 | 2.82 µM (active) | –
44 | S=C(Nc1cccc(Cl)c1)NC1CCCCC1 | 7.08 µM (active) | –
45 | CCN1C(=O)/C(=C/C=C2/SCCN2C)SC1=S | 14.1 µM (active) | –
46 | O=C(CSc1nnc2sc3ccccc3n12)NCc1ccco1 | 10 µM (active) | –
47 | COc1ccccc1CCn1c(=O)c(-c2cn(C)c3ccccc23)nc2cncnc21 | 0.316 µM (active) | –
48 | NNS(=O)(=O)c1cc(C(=O)O)cc(C(=O)O)c1 | – | -25.2% [at 11.4 µM]

Row | SMILES | AC50 | activity, negative = inhibition
49 | O=C1C=C(c2cccs2)CC(c2cccs2)C1n1cnc([N+](=O)[O-])c1 (stereo not drawn) | 10 µM (active) | –
50 | CC(C)CC(=O)Nc1ccccc1-c1nnn(CC(=O)N2CCc3ccccc3C2)n1 | 14.1 µM (active) | –
51 | Cc1ccc(-n2cnc(=O)c3cccnc32)cc1 | inactive | –
52 | COc1cc(/C=C2/C(=N)N3C=CSC3=NC2=O)ccc1OCCCOc1ccccc1C | 7.94 µM (active) | –
53 | COC(=O)c1ccc(C(NC(=O)c2ccccc2)[C@]2(C)C[C@H]2C2CCCCC2)cc1 (stereo partly drawn) | 2.51 µM (active) | –
54 | Cc1cc(Br)ccc1NC(=O)CCSc1ccccc1 | 1.26 µM (active) | –
55 | Cc1c(NC(=O)C2CCN(S(=O)(=O)c3ccc(Cl)cc3)CC2)c(=O)n(-c2ccccc2)n1C | inactive | –
56 | Cc1ccc(C2=NN(S(C)(=O)=O)C(c3cccs3)C2)cc1 (stereo not drawn) | 0.447 µM (active) | –
57 | CC1CC2=C(NC(=S)NC2c2ccc(F)cc2)/C(=C/c2ccc(F)cc2)C1 (stereo not drawn) | 3.55 µM (active) | –
58 | CC1(C)OC(=O)C(=CNc2cccc(O)c2)C(=O)O1 | inactive | –
59 | CN(C)CCn1nnnc1SCC1=C(C(=O)O)N2C(=O)[C@@H](NC(=O)Cc3csc(N)n3)[C@@H]2SC1 | inactive | –
60 | Cc1cccc(C(=O)NC2CCN(C(=S)NCc3ccco3)CC2)c1 | 28.2 µM (active) | –
61 | COC(=O)[C@H](C)[C@@H]1C[C@@]1(C)[C@@H](NC(=O)OCc1ccccc1)c1ccccc1 | 0.316 µM (active) | –
62 | Cc1cnc(CNc2cc(-c3ccccc3Cl)ncn2)cn1 | inactive | –
63 | Cn1c(Sc2ccc(-c3cccnc3)n2C)ccc1-c1cccnc1 | 1 µM (active) | –
64 | COC(=O)c1sccc1NC(=O)CN(C)NS(=O)(=O)c1ccc(F)cc1 | 14.1 µM (active) | –
65 | Cc1ccccc1NS(=O)(=O)c1cc(C(=O)Nc2cccc(N(C)S(C)(=O)=O)c2)ccc1C | 3.55 µM (active) | –
66 | COc1ccc(C(F)(F)F)cc1N/C=C\c1nnnn1-c1ccccc1 | 1.12 µM (active) | –
67 | COc1cc(C2C(C#N)=C(N)N(Nc3ccccc3)C3=C2C(=O)CC(C)(C)C3)ccc1OCc1ccccc1 (stereo not drawn) | 6.31 µM (active) | –
68 | CCN(/C=N/c1sc2c(c1C#N)CCCCC2)CC | 1.26 µM (active) | –
69 | COc1ccccc1N1CCN(CCCCNC(=O)c2ccc3ccccc3c2)CC1 | inactive | –
70 | O=c1cnc2cnc(Oc3ccccc3)nc2n1CCc1ccccc1 | 6.31 µM (active) | –
71 | COc1cccc2c(=O)c(C(=O)NCc3cccs3)c[nH]c12 | 7.94 µM (active) | –
72 | CN(C)c1ncc2nc(-c3ccc(Cl)cc3)c(=O)n(C[C@H]3CCCO3)c2n1 | inactive | –

Row | SMILES | AC50 | activity, negative = inhibition
73 | O=C(O)CCC(=O)c1ccc2sc3ccccc3c2c1 | – | 9.52% [at 11.4 µM]
74 | CCOc1ccc(/C(O)=C2/C(=O)C(=O)N(CCOCCO)C2c2cccnc2)cc1 (stereo not drawn) | inactive | –
75 | CCCNC(=O)NS(=O)(=O)c1ccc(Cl)cc1 | – | -5.17% [at 25.6 µM]
76 | Cc1nnc(C)n1/N=C/c1ccc(-c2ccccc2)cc1 | inactive | –
77 | CCNC(=S)NNC(=O)CCn1c2ccccc2c2ccccc21 | 5.01 µM (active) | –
78 | C[C@@H](C(=O)Nc1ccc2ccccc2c1)[C@H]1C[C@]1(C)[C@H](NC(=O)c1cnccn1)c1ccccc1 | 15.8 µM (active) | –
79 | O=C(N/N=C/C=C/c1ccccc1)c1cc2c(ccc3ccccc32)o1 | inactive | –
80 | CN(C)c1ccc(-c2ccc3ncnc(N(C)C)c3c2)cc1 | inactive | –
81 | Cc1cnc(CNc2cc(-c3cccnc3)ncn2)cn1 | inactive | –
82 | COc1ccc(C(=O)NC2(C(F)(F)F)C(=O)Nc3c2c(=O)[nH]c(=O)n3CCc2ccc(OC)c(OC)c2)cc1 (stereo not drawn) | inactive | –
83 | N#Cc1cccc(NC(=O)N2CC[C@@]3(CCCN(C(=O)c4ccco4)C3)C2)c1 | inactive | –
84 | C/C(CCN1CCc2nc(-c3ccccc3)c(-c3ccccc3)cc2C1)=N\O[C@@H](C)CN1CCCCc2nc(C)c(C)cc21 | – | -15.5% [at 11.4 µM]
85 | O=C1Oc2ccccc2C2(O)C3CCCCCC3C12 (stereo not drawn) | 1.41 µM (active) | –
86 | COc1ccc2[nH]cc(CCNc3ncncc3-c3ccccc3OC)c2c1 | 0.0794 µM (active) | –
87 | Cc1cc(C(F)(F)F)n2nc(-c3cnn(C)c3C(F)(F)F)c(Cl)c2n1 | 1.78 µM (active) | –
88 | O=C(NC(=S)Nc1cccc(Cl)c1N1CCCCC1)c1cccs1 | 2.51 µM (active) | –
89 | Clc1ccc(-c2ccnc(Oc3cc(Cl)ccc3Cl)n2)cc1 | 0.316 µM (active) | –
90 | CO[C@]1(C2=NCCN2)COc2ccccc2O1 | inactive | –
91 | Cc1cc(=O)[nH]c(SCC(=O)Nc2nc3c(s2)CCCC3)n1 | 7.94 µM (active) | –
92 | O=[N+]([O-])c1cc(Cc2cc([N+](=O)[O-])c3cccnc3c2O)c(O)c2ncccc12 | 2.51 µM (active) | –
93 | COc1cccc(CN2C(=O)N(C(C)C)C(N(O)C(=O)NC(C)C)C2(C)C)c1OC (stereo not drawn) | 14.1 µM (active) | –

Source: PubChem BioAssay AID1851 (National Center for Advancing Translational Sciences (NCATS), 2009)
